Records with an inconclusive call do not appear. Active and inactive are the calls of the source. Unless noted, the call rests on the fitted dose curve; in most records, active means well fitted curve in the direction sought with a large enough effect in the repeat runs; inconclusive means weak or mixed curves; inactive means no such curve, though single readings can be large; an effect the other way counts as inactive or inconclusive.
Experiments:
[1] = qHTS assay to identify small molecule agonists of the peroxisome proliferator-activated receptor delta (PPARd) signaling pathway - cell viability counter screen (AID 743211); further: nearly all actives have a fitted effect of over 55% in size
Summary of the method: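 Viability was measured as CellTiter-Glo luminescence (30 min, room temperature) in the same wells as the beta-lactamase readout. GeneBLAzer PPARd UAS-bla HEK293H cells received compound after 5 h plating and were incubated 17 h at 37 C.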

[2] = biological target: Peroxisome proliferator-activated receptor delta (Homo sapiens) (UniProt Q03181); test: qHTS assay to identify small molecule agonists of the peroxisome proliferator-activated receptor delta (PPARd) signaling pathway (AID 743212; calls by dose curve)
Summary of the method: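 Steps: seed PPARd-bla HEK293H cells; incubate 5 h, 37 C, 5% CO2; add compounds in DMSO; incubate, 37 C; add LiveBLAzer B/G FRET substrate; hold 2 h at room temperature; measure fluorescence.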

[3] = qHTS assay to identify small molecule agonists of the farnesoid-X-receptor (FXR) signaling pathway - cell viability counter screen (AID 743218); further: nearly all actives have a fitted effect of over 45% in size
Summary of the method: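 Cells were seeded, left 5 h at 37 C and 5% CO2, then dosed with compound in DMSO for 16 h. After the beta-lactamase FRET read, CellTiter-Glo was added and luminescence measured 30 min later.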

[4] = qHTS assay to identify small molecule antagonists of the farnesoid-X-receptor (FXR) signaling pathway - cell viability counter screen (AID 743221; active means well fitted cell-killing curve with a large enough effect in the repeat runs, not every such curve was filed as active; further: nearly all actives have a fitted effect of over 50% in size)
Summary of the method: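 Cytotoxicity counter screen run in the FXR-bla reporter wells: HEK 293T cells exposed to compound with 50 uM (final) chenodeoxycholic acid for 16 h, 37 C, then viability measured by CellTiter-Glo luminescence after 30 min, room temperature.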

[5] = qHTS assay to identify small molecule agonists of the vitamin D receptor (VDR) signaling pathway - cell viability counter screen (AID 743224); further: series mostly up to about 63 µM; nearly all actives have a fitted effect of over 50% in size
Summary of the method: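 Cells: VDR-bla, 2,000/well, settled 4 h. Treatment: compounds in DMSO, 16 h, 37C/5% CO2. Readout: CellTiter-Glo luminescence after 30 min RT.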

[6] = qHTS assay to identify small molecule antagonists of the vitamin D receptor (VDR) signaling pathway - cell viability counter screen (AID 743225); further: nearly all actives have a fitted effect of over 50% in size
Summary of the method: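 Cytotoxicity counter screen read by CellTiter-Glo luminescence (30 min, room temperature) in the same wells as the VDR-bla antagonist readout. HEK 293T VDR-UAS-bla cells had 16 h at 37C with compound and 3 nM (final) 1-alpha,25-dihydroxyvitamin D3, then 2 h with FRET substrate.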

[7] = qHTS assay to identify small molecule agonists of the endoplasmic reticulum stress response signaling pathway (AID 1159516; active means well fitted activation curve with a large enough effect in the signal ratio in the repeat runs, not every such curve was filed as active; the % refers to the signal ratio)
Summary of the method: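 Cells are seeded at 1,500 per well and incubated overnight. Compounds in DMSO are added for 5 hr at 37 C, then beta-lactamase FRET substrate for 2 hr at room temperature, and fluorescence at 460 and 530 nm is measured.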

[8] = qHTS assay to identify small molecule agonists of the endoplasmic reticulum stress response signaling pathway - cell viability counter screen (AID 1159517; calls by dose curve;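 further: HeLa cells carrying an ER stress response element beta-lactamase reporter; series mostly up to about 61 µM; nearly all actives have a fitted effect of over 50% in size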)
Summary of the method: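 After overnight attachment, ESRE-bla HeLa cells were treated with Tox21 library compounds for 5 hr. CellTiter-Glo luminescence, read 30 min post-addition at room temperature, reported viability.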

[9] = qHTS assay to identify small molecule antagonists of the retinoid-related orphan receptor gamma (ROR-gamma) signaling pathway - cell viability counter screen (AID 1159520); further: nearly all actives have a fitted effect of over 50% in size
Summary of the method: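 Cytotoxicity was read from cellular ATP (CellTiter-Glo luminescence) after 16 hr at 37 C with 1 uM doxycycline induction. The inducer was added 2 hr after compound transfer to Tet-on ROR gamma CHO cells.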

[10] = biological target: Nuclear receptor ROR-gamma (Homo sapiens) (UniProt P51449); test: qHTS assay to identify small molecule antagonists of the retinoid-related orphan receptor gamma (ROR-gamma) signaling pathway (AID 1159521)
Summary of the method: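 Antagonist read-out: drop in luminescence (ONE-Glo) from an RORE-LUC reporter in CHO cells with doxycycline-inducible ROR-gamma; 2 hr compound pretreatment, 1 uM doxycycline, 16 hr incubation at 37 C.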

[11] = qHTS assay to identify small molecule agonists of the AP-1 signaling pathway - cell viability counter screen (AID 1159525; calls by dose curve; further: nearly all actives have a fitted effect of over 55% in size)
Summary of the method: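 Intracellular ATP by Cell Titer Glo luminescence (30 min, RT) in the same ME-180 AP-1-bla wells after the 5 h compound exposure at 37 °C. Normalised to tetra n-octyl ammonium bromide and DMSO controls.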

[12] = biological target: Vitamin D3 receptor (Homo sapiens) (UniProt P11473); test: qHTS assay to identify small molecule antagonists of the vitamin D receptor (VDR) signaling pathway (AID 743223; active means well fitted inhibition curve with a large enough effect in the signal ratio in the repeat runs, not every such curve was filed as active; the % refers to the signal ratio)
Summary of the method: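 Antagonist mode: compound added to VDR-bla cells alongside agonist 1alpha,25-dihydroxyvitamin D3 (3 nM final), incubation 16 h at 37C. Read-out is LiveBLAzer FRET fluorescence, 2 h at room temperature.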

[13] = qHTS assay to identify small molecule agonists of the AP-1 signaling pathway (AID 1159526; calls by dose curve)
[14] = qHTS assay to identify small molecule antagonists of the peroxisome proliferator-activated receptor delta (PPARd) signaling pathway - cell viability counter screen (AID 743213); further: nearly all actives have a fitted effect of over 50% in size
Summary of the method: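 Viability counter-screen, qHTS format: PPARd-bla HEK293H, L165041 300 nM final, 17 h compound exposure at 37 C, CellTiter-Glo luminescence after 30 min RT.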

[15] = biological target: Peroxisome proliferator-activated receptor delta (Homo sapiens) (UniProt Q03181); test: qHTS assay to identify small molecule antagonists of the peroxisome proliferator-activated receptor delta (PPARd) signaling pathway (AID 743215; active means well fitted inhibition curve with a large enough effect in the signal ratio in the repeat runs, not every such curve was filed as active; the % refers to the signal ratio;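 further: cells stimulated with agonist L165041 at 300 nM final during compound exposure; series mostly up to about 62 µM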)
Summary of the method: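 Cells: HEK293H with a UAS-driven beta-lactamase reporter responsive to PPARd. Compounds were co-added with L165041 (300 nM, final) and incubated 17 h at 37 C before a 2 h room-temperature FRET substrate step and fluorescence reading.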

[16] = biological target: Vitamin D3 receptor (Homo sapiens) (UniProt P11473); test: qHTS assay to identify small molecule agonists of the vitamin D receptor (VDR) signaling pathway (AID 743222; calls by dose curve)
Summary of the method: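 Cells carrying a VDR-driven beta-lactamase reporter are seeded at 2,000 per well and rested 4 h. Compounds in DMSO are added for 16 h at 37C, and FRET substrate fluorescence is measured after 2 h at room temperature.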

[17] = biological target: Retinoic acid receptor RXR-alpha (Homo sapiens) (UniProt P19793); test: qHTS assay to identify small molecule agonists of the RXR signaling pathway (AID 1159527; calls by dose curve; further: nearly all actives have a fitted effect of over 35% in size)
Summary of the method: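 Agonist-mode beta-lactamase reporter assay: HEK 293T RXR-alpha-UAS-bla cells treated 16 hr at 37 C with compounds, 9-cis retinoic acid as positive control. LiveBLAzer FRET substrate, 405 nm excitation, 460/530 nm emission.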

[18] = biological target: Bile acid receptor (Homo sapiens) (UniProt Q96RI1); test: qHTS assay to identify small molecule antagonists of the farnesoid-X-receptor (FXR) signaling pathway (AID 743217; active means well fitted inhibition curve with a large enough effect in the signal ratio in the repeat runs, not every such curve was filed as active; the % refers to the signal ratio)
Summary of the method: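 Cells carrying a UAS-driven beta-lactamase reporter (GeneBLAzer FXR-UAS-bla HEK 293T) were plated and rested 5 h at 37 °C. Compounds in DMSO were added alongside chenodeoxycholic acid agonist at 50 uM final and left 16 h at 37 °C before FRET substrate readout.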

[19] = biological target: Bile acid receptor (Homo sapiens) (UniProt Q96RI1); test: qHTS assay to identify small molecule agonists of the farnesoid-X-receptor (FXR) signaling pathway (AID 743220; active means well fitted activation curve with a large enough effect in the signal ratio in the repeat runs, not every such curve was filed as active; the % refers to the signal ratio)
Summary of the method: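 FXR-UAS-bla HEK 293T cells carrying a UAS-driven beta-lactamase reporter were plated for 5 h at 37C/5% CO2, then exposed to DMSO-dissolved Tox21 10K compounds for 16 h at 37C. A LiveBLAzer B/G FRET substrate was loaded for 2 h at room temperature before fluorescence reading.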

Measured: Potency

Chain of Peroxisome proliferator-activated receptor delta (Homo sapiens) (Q03181 whole entry, looked up): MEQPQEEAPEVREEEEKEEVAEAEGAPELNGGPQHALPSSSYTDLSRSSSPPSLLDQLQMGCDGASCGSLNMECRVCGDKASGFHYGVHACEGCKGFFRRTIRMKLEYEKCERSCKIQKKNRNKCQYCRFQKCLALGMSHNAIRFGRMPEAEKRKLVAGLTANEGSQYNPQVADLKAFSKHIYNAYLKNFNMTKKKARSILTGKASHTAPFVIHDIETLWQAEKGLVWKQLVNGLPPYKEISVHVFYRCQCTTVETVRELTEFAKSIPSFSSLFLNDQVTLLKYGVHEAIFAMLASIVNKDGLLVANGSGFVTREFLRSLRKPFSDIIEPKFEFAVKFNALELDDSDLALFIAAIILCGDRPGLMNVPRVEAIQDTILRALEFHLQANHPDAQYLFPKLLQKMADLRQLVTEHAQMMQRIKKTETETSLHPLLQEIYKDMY
Chain of Bile acid receptor (Homo sapiens) (Q96RI1 whole entry, looked up): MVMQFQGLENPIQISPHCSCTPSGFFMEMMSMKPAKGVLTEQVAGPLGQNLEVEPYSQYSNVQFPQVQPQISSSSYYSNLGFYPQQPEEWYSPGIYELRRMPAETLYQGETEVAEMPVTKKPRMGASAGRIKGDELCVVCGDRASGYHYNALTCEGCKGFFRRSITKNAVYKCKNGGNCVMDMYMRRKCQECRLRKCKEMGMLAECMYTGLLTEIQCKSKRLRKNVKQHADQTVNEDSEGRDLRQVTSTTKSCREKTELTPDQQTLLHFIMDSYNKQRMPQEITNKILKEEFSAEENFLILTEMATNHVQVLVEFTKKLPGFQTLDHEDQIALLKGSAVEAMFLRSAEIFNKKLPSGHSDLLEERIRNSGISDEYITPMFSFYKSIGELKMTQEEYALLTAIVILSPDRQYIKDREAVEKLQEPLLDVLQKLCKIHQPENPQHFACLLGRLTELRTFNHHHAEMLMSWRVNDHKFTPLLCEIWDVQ
Chain of Vitamin D3 receptor (Homo sapiens) (P11473 whole entry, looked up): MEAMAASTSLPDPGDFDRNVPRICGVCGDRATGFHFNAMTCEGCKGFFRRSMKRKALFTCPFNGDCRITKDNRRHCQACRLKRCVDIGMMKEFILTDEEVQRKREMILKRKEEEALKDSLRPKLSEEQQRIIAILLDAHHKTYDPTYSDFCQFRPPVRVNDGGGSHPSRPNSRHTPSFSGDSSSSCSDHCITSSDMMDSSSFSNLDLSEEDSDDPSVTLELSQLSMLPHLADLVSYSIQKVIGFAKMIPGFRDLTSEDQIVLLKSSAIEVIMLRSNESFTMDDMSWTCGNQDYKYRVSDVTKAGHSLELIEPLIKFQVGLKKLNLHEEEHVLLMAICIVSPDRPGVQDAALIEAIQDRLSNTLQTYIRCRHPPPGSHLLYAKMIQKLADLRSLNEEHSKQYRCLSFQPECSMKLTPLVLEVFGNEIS
Chain of Retinoic acid receptor RXR-alpha (Homo sapiens) (P19793 whole entry, looked up): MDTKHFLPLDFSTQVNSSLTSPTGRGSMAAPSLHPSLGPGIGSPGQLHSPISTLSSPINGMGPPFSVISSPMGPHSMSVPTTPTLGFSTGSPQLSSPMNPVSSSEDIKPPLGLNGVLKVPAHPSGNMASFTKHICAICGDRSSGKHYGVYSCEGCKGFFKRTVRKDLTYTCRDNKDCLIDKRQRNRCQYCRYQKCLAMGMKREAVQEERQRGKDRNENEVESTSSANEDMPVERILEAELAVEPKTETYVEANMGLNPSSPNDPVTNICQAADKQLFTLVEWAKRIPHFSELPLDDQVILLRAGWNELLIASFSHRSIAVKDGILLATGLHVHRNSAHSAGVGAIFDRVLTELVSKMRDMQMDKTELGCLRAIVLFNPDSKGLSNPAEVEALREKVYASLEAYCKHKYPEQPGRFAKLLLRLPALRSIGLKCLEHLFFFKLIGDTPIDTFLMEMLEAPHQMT

OC(CCN1CCCCC1)(c1ccccc1)C1CCCCC1 (stereo not given)
not listed: [12] | [13] | [14] | [15] | [16] | [17] | [18] | [19]
inactive: all other assays above

COc1ccc(C(C)=O)cc1
inactive: [4] | [12] | [5] | [7] | [8] | [10] | [11] | [13]

C=C(C)C(=O)OCCOc1ccccc1
not listed: [5] | [9] | [13] | [18] | [19]
inactive: all other assays above

S=C(S)NCCNC(=S)S
inactive: [1] | [4] | [16] | [5] | [7] | [8] | [9] | [10] | [11]

O=C(NN1CCCC1)NS(=O)(=O)c1ccc(Cl)cc1
not listed: [9]
inactive: all other assays above

CCCCCCCCCCCCCCC1CO1 (stereo not given)
not listed: [9] | [17] | [18] | [19]
inactive: all other assays above

CC(=O)Nc1ccc(/C=N/NC(N)=S)cc1
not listed: [7] | [17] | [18] | [19]
inactive: all other assays above

CCCCCCCCCCCCC(=O)O
inactive: [14] | [4] | [5] | [6] | [7] | [8] | [9] | [10] | [11] | [13]

CCOc1ccc2[nH]cc(C(=O)NCc3ccccc3)c(=O)c2n1
not listed: [3] | [7] | [9] | [12] | [17] | [18]
inactive: all other assays above

CCOC(=O)CC(=O)c1cc(F)c(Cl)nc1Cl
not listed: [6] | [12] | [13] | [14] | [15] | [16] | [17] | [18]
inactive: all other assays above

Cc1ccc(O)c([C@H](CCN(C(C)C)C(C)C)c2ccccc2)c1
not listed: [1] | [5] | [6] | [13] | [14] | [17] | [18] | [19]
inactive: all other assays above

From PubChem BioAssay (Tox21)
